# The full list was thinned out, with hits kept by preference.
# Tg IFNy HTS: blocks Toxoplasma gondii growth in the presence of IFN-gamma; actives 3.8% (n = 69,000); activity change, negative = inhibition, % (concentration not given with the values); Toxoplasma gondii growth in IFN-gamma-treated host cells; active compounds read low; in the data active = activity change below about -70%, passing the limit was not always enough;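 note: host cells are HeLa cells infected with Toxoplasma gondii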
# A number is an active result; 0 = inactive; ! = not active in a repeat.
SMILES,Tg IFNy HTS
OC1(C(F)(F)F)CC(c2cc3ccccc3o2)=NN1 (stereo unspecified),0
CN(Cc1cc2n(n1)CCNC2)CC1CCN(c2ccccc2)C1 (stereo unspecified),0
CS(=O)(=O)NC1CCOC2(CCN(Cc3cc(F)ccc3F)CC2)C1 (stereo unspecified),0
C=CCN1C(=N)SC2CS(=O)(=O)CC21 (stereo unspecified),0
O=C1Cc2c([nH]c3ccc(Br)cc23)-c2ncccc2N1,0
CC1CCN(c2ncnc3c2cnn3CC(=O)NCc2ccccc2Cl)CC1,-95
COc1ccc(CCN(C)C2CCCN(c3ncnc4nc[nH]c34)C2)cc1OC (stereo unspecified),0
COc1ccc(CN2CC3(COC(C(=O)CCN4CCOCC4)C3)c3ccccc32)cc1 (stereo unspecified),0
Cc1ccc(C(=O)Nc2ccc(-c3nc(Cn4nc(C)c(C)c4C)c(C)o3)cc2)cc1,-88
Cc1oc2c(c1C(=O)Nc1cccc(OCCN3CCOCC3)c1)CCCC2,0
COc1ccc(-c2nc3c(s2)CN(S(=O)(=O)c2ccccc2C)CC3)cc1,-115
CCc1cn[nH]c1C1CCN(C(=O)CCc2ccc(=O)[nH]n2)CC1,0
Cc1ccc(S(=O)(=O)NCCc2csc(-c3ccc(Cl)cc3)n2)cc1,0
COc1ccc(CC(=O)NCCNc2nc(-c3ccncc3)cc3ncccc23)cc1,0
CN(Cc1nnc(-c2ccccc2)o1)C(=O)c1ccc2c(c1)nnn2C1CCCCC1,0
N#C[C@@H]1[C@@H](c2ccccc2-c2cccc(F)c2)[C@H](CO)N1C(=O)NC1CCCCC1,0
O=C(/C=C/c1ccccc1)c1ccc(O)cc1O,0
COc1ccc(-c2ccccc2C(N)=O)cc1Cl,0
Cc1cc(C)c(S(=O)(=O)N2CCc3nc(-c4ccccc4)sc3C2)c(C)c1,0
CCc1cnc(N2[C@H](C#N)[C@H](c3ccc(C#Cc4ccccc4F)cc3)[C@H]2CO)s1,0
COCCN1C(=O)C2(CCN(C(=O)[C@H]3CCCO3)CC2)c2ccccc21,0
